Assay outcomes: PubChem, The Scripps Research Institute Molecular Screening Center
The list is not random: actives were taken first. Their share in the collection is about 3.5%.
TEAD-YAP block = TEAD-YAP interaction inhibition. HEK-TIYL cells, TEAD-Gal4/YAP UAS-luciferase luminescence. inhibition, % at 9.12 µM. actives 1.4% (n = 640,000); in the data active = inhibition above about 32%;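 also: 0% = median of test compound wells and 100% = reference inhibitor wells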
MITF primary = inhibitors of human MITF. O75030. AlphaScreen MITF homodimerization, bead proximity signal. inhibition, % at 2.6 µM. actives 0.91% (n = 650,000). AID 1259374; in the data active = inhibition above about 50%;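 also: 0% = vehicle wells with protein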
FBW7 activator = activators of human E3 ligase FBW7. AlphaScreen FBW7–phospho-cyclin E peptide binding, activator screen. actives 0.13% (n = 650,000). Q969H0. normalized activity (activation), % at 26.1 µM; in the data active = normalized activity above about 1.9%;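 also: purified mutant Fbw7 with reduced substrate affinity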
Target sequence (Q969H0 whole entry, looked up): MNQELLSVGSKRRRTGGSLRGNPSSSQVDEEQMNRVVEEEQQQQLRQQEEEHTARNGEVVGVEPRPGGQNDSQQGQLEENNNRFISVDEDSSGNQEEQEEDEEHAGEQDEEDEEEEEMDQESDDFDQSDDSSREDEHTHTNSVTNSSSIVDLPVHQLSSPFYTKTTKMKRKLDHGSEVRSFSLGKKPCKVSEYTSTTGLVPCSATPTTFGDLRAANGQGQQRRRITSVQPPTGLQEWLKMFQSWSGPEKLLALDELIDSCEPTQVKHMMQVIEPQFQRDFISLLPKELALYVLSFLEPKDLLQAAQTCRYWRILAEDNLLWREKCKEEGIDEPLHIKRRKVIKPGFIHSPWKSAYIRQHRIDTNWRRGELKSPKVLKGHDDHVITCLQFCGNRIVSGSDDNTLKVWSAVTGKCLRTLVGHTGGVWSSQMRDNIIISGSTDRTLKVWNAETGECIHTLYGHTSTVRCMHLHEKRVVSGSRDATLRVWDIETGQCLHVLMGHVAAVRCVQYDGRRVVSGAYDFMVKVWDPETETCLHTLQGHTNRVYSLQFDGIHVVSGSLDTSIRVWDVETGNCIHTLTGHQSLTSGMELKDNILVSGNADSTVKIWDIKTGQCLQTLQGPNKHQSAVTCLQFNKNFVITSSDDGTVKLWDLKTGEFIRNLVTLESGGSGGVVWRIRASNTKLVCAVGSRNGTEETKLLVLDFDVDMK
GPR151 activ = human GPR151 activation; Q8TDV0; PathHunter beta-arrestin GPR151 cells, luminescence; activation, % at 11.2 µM; actives 1% (n = 650,000); in the data active = activation above about 4.9%;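 also: 0% = median of compound wells and 100% = cells with positive control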
GPR151 conf act = human GPR151 activation, confirmation screen; shares compounds with GPR151 activ; GPR151 PathHunter beta-arrestin cells, luminescence, 90 min; % of EA-reagent control over plate median; activation, % at 11.2 µM; 6,700 tested, under 10 active; AID 1508609;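 active = mean percent activation across replicates above the confirmation screen cutoff of 4.91%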
GPR119 ag = GPR119 activation, counter-screen for GPR151 activators; shares compounds with GPR151 activ; GPR119 PathHunter beta-arrestin cells, luminescence, 90 min; 0 = compound-well median, 100 = enzyme-acceptor control; activation, % at 11.2 µM; actives 0.3% (n = 6,700);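 active = mean percent activation in the counterscreen above 29.09%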;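 also: counterscreen on off-target GPR119 to flag nonselective hits from the GPR151 activator screen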
Starred values were filed as active, the others as inactive; · = no result given.

SMILES	TEAD-YAP block	MITF primary	FBW7 activator	GPR151 activ	GPR151 conf act	GPR119 ag
Cc1nn(C)cc1CN1CCC(CO)(CCOc2ccccc2)CC1	5.2	3.8	0.1	10.7*	0.8	7.7
COc1ccc(-c2cn3nc(-c4ccc(Br)cc4)n4c3c2CCCC4)cc1	-1.7	22.8	0.0	-1.5	·	·
O=C(c1cc(COc2ccc3ncccc3c2)on1)N1CCC(O)CC1	3.4	6.7	0.2	0.4	·	·
S=c1oc2ccccc2n1CN1CCN(c2ccccn2)CC1	-6.0	1.3	-0.2	-0.8	·	·
CSc1ccc(S(=O)(=O)Nc2cccc([N+](=O)[O-])c2C)cc1	2.8	15.2	1.1	1.7	·	·
Cc1ccc2nc(NCCOCCO)c(/C=C3\SC(=S)N(C)C3=O)c(=O)n2c1	-0.9	5.2	0.0	-0.6	·	·
COc1ccc(CCN(C)C2CCCN(Cc3ccoc3)C2)cc1OC (configuration not stated)	10.9	10.7	0.0	0.4	·	·
CCOc1cc(C(=O)O)cc(I)c1OCc1ccccc1	7.7	-1.5	0.0	9.2*	0.2	6.5
COc1ccc([N+](=O)[O-])cc1NC1CCCCC1C (configuration not stated)	4.8	50.4	0.0	5.7*	0.1	0.6
N#Cc1ccccc1OCC(=O)N1CCOCC1	4.8	9.3	0.0	5.5*	-0.3	1.8
O=C(Cc1ccc(N2CCC(N3CCC[C@H]3CO)CC2)cc1)NCCc1cccc(F)c1	-0.8	1.7	0.0	0.4	·	·
CCCN(CCC)CCNS(=O)(=O)c1ccc2c(c1)oc(=O)n2C	-5.3	5.9	0.0	7.6*	0.3	8.2
CSc1ccc(Cc2nnc(NC(=O)c3cc(C)oc3C)o2)cc1	10.6	2.4	-0.1	-0.5	·	·
CC1=C(C(=O)OCC2CCCO2)C(c2cccc([N+](=O)[O-])c2)C2=C(CCCC2=O)N1 (configuration not stated)	8.5	3.9	-0.2	6.1*	0.0	8.4
COc1cc(OC)cc(-n2nc(C(=O)N3CCCCC3)c3ccccc3c2=O)c1	5.7	10.1	-0.1	12.8*	-0.3	-0.3
COc1ccc(N2CC(NC(=O)C3CCCC3)CC2=O)cc1 (configuration not stated)	4.0	12.2	0.0	-1.1	·	·
CN1CCN(C2=Nc3c(Cl)cc(Cl)c4cccc2c34)CC1	-9.8	-1.8	-0.1	11.8*	1.4	-0.8
Cc1cccc(-n2cc(-c3ccccc3)c3c(NCCc4ccccc4)ncnc32)c1	-5.4	1.7	0.2	6.0*	-0.2	9.2
CC(/C=C/c1ccc(N(C)C)cc1)=C\C(=O)O	24.4	9.1	0.0	-0.1	·	·
O=C(CSc1cn(Cc2cccc(F)c2)c2ccccc12)Nc1ccc(Br)cc1	11.3	0.5	-0.1	0.5	·	·
CC(C)[C@@H](CO)Nc1ccc2ncc(-c3cccc(N(C)C)c3)n2n1	4.4	11.4	-0.5	0.2	·	·
O=C(COc1ccc(Cl)cc1)NCc1cc(-c2cccs2)on1	10.7	-1.2	0.3	5.2*	-1.3	-14.1
CC(C)=CCN1CCN(Cc2ccc(-n3cccn3)cc2C)CC1CCO (configuration not stated)	-13.1	8.3	0.0	11.4*	-0.1	-0.5
Cc1cc(Br)c2c(c1)C(O)(CC(=O)c1ccccn1)C(=O)N2 (configuration not stated)	1.6	-0.3	-0.1	-0.5	·	·
O=C1C2C3C=CC(C3)C2C(=O)N1Nc1c(Cl)cc(Cl)cc1Cl (configuration not stated)	2.0	1.2	0.0	6.6*	1.8	4.9
SMILES	TEAD-YAP block	MITF primary	FBW7 activator	GPR151 activ	GPR151 conf act	GPR119 ag
O=C(/C=C/c1cccc2ccccc12)NCc1ccccc1	-7.4	15.3	0.2	5.0*	-0.6	-8.3
CCC(=O)N1CCN(c2ccc(NC(=O)c3cccs3)cc2)CC1	-19.1	7.1	-0.1	9.2*	-1.1	-15.3
Cc1sc2ncnc(NCCc3ccccc3)c2c1C	8.6	7.7	0.0	5.4*	1.5	18.9
COc1ccc(N(CCCN2C(=O)c3cccc4cccc(c34)C2=O)C(=O)c2ccc([N+](=O)[O-])cc2Cl)cc1	4.7	-4.2	-0.2	12.4*	-0.3	-0.1
Cc1ccc(-c2cc(C(=O)Nc3ccccc3)c3cccc(C)c3n2)cc1	4.9	21.0	0.1	0.9	·	·
CCN(CC(N)=O)S(=O)(=O)c1cc(Cl)ccc1Cl	-3.2	-14.5	0.1	5.0*	1.2	2.6
CCOC(=O)Nc1ccc(S(=O)(=O)N2CCN(c3ccccc3)CC2)cc1	4.2	7.4	0.2	-1.2	·	·
O=C(NCCOc1cccc2ccccc12)C1CCCN1S(=O)(=O)c1ccc2ccccc2c1 (configuration not stated)	-3.2	-5.7	-0.1	-1.8	·	·
COC(=O)C(Cc1ccccc1)NC(=O)C(Cc1cnc[nH]1)NC(=O)OCc1ccccc1 (configuration not stated)	-2.3	2.6	0.0	5.5*	0.5	-1.3
CCOC(=O)C1CCCN(Cc2ccc(C(F)(F)F)cc2)C1 (configuration not stated)	-2.0	8.8	0.1	-1.1	·	·
CCc1cccc(NC(=O)CCS(=O)(=O)c2ccc3c(c2)CC(C)N3C(=O)C2CC2)c1 (configuration not stated)	11.7	7.9	0.0	6.2*	0.7	-5.9
CC(C)Nc1ncnc2c1c(-c1ccccc1)cn2-c1ccc(Br)cc1	1.4	1.2	-0.2	5.4*	-1.4	0.3
CCCN(CCC)CCCNC(=O)C(=O)Nc1ccc(I)cc1	3.1	-1.1	0.1	10.9*	0.1	-0.1
COc1ccc(-c2noc(N3CCN(c4ccc(C)cc4)C(C)C3)n2)cc1 (configuration not stated)	1.3	1.4	0.0	5.0*	-0.9	-1.9
Cc1c(N(C)C2=NN=C(c3ccc([N+](=O)[O-])cc3)CS2)c(=O)n(-c2ccccc2)n1C	10.6	19.3	0.1	-1.7	·	·
O=C(O)CSc1nc(-c2ccccc2)cc(C(F)F)n1	1.4	-2.8	-0.1	-1.0	·	·
Cc1nc2ccc(Br)cc2c(Cl)c1CCC(=O)O	6.0	0.7	0.0	8.9*	0.8	13.4
CCNc1ncc(C)c(NCCCN2CCCC2=O)n1	3.6	3.5	0.0	-1.7	·	·
CC(C)NCCOCCOc1cccc(Cl)c1	5.5	41.5	0.0	8.4*	-0.8	-13.0
COc1ccc(NCc2ccc(OC)c(OC)c2OC)cc1Cl	-30.9	17.4	-0.3	7.9*	1.3	15.3
CCCC(=O)Nc1nnc(S(=O)(=O)N(C)c2ccc(C)cc2)s1	-5.5	-7.4	-0.1	-0.2	·	·
Cc1cc(NC(=O)c2ccco2)n(-c2nc3ccccc3[nH]2)n1	27.8	6.9	0.1	0.4	·	·
CC(Oc1ccc(Br)cc1)C(=O)Nc1ccccc1 (configuration not stated)	0.9	-15.8	-0.2	-1.1	·	·
CCCCCCCC1=NN2C(=N)/C(=C/c3ccc(-c4ccccc4[N+](=O)[O-])o3)C(=O)N=C2S1	-1.2	4.9	0.6	5.6*	0.1	7.7
Cc1ncc(CO)c(/C=N/NC(=O)c2ccccc2F)c1O	-33.2	32.0	-1.5	-0.3	·	·
